Screening data deposited in PubChem BioAssay by Corson Lab, School of Medicine, Indiana University.
FECH block: human FECH heme synthesis enzyme inhibition | calls only at 10 µM (by protocol) | AID 1671448 | purified FECH, Ni-mesoporphyrin absorbance 550 nm | 20,000 tested, 3.3% active | P22830;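 active = enzyme reaction rate more than 3 SD below the solvent-only control wells on the same plate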;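 also: lower slope than DMSO wells means FECH inhibition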
Target sequence (P22830 whole entry, looked up): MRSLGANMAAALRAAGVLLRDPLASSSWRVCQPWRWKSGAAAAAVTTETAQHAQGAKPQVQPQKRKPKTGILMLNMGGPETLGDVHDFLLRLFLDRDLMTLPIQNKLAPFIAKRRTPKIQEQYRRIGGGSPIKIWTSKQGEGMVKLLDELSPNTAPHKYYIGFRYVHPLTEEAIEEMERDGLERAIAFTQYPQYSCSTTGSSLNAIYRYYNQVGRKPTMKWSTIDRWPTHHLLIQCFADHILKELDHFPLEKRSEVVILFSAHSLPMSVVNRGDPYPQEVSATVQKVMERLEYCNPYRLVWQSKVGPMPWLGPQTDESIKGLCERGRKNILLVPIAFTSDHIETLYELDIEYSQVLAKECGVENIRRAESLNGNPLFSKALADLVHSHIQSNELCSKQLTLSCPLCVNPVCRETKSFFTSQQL
Calls only; – = inactive; + = active, no number. This is one part of a sample in which hits are shown more often than they occur.

SMILES	FECH block
Fc1cccc([C@@H]2CN(CCCn3cnnn3)[C@@H]3C4CCN(CC4)[C@@H]32)c1F	–
c1ccc2[nH]c(C3NCCc4[nH]cnc43)nc2c1 (centres undefined)	+
COc1ccc(NC(C)=O)cc1NC(=O)c1cccn(Cc2cc(C)ccc2C)c1=O	–
Cc1ccc(CN2CCCN(CC(N)=O)S2(=O)=O)cc1	–
Cc1ccc(CN2CCCN(Cc3ccc(Cl)cc3)S2(=O)=O)cc1	+
CC(Cc1ccccc1F)NCc1nc(C2CCCCC2)no1 (centres undefined)	–
OCC(CO)N1CCC2(CCNCC2)CC1	–
Cc1ccccc1CN1CCCN(Cc2ccc(Cl)cc2)S1(=O)=O	–
CC(C)c1nccc(CN2CCCN3CCC[C@H]3C2)n1	–
c1cc(C2NCCc3[nH]cnc32)c2cc[nH]c2c1 (centres undefined)	–
